Shiga toxin inh = blocks Shiga toxin action in Vero cells; Vero cells, Shiga toxin protein synthesis inhibition reporter; inhibition, % at 38.7 µM; hit rate 9.2% among 290,000; AID 2315; in the data active = inhibition mostly above about 28%, no sharp cut-off; inactive = mostly below about 43%; also: 0% is about no effect
MARV entry inh = blocks Marburg virus binding to or entry into cells. Marburg virus pseudotyped entry inhibition, cell reporter. Potency, µM (highest dose often 37.8 µM), without a hit: top-dose activity change, negative = inhibition, actives largely listed as inhibitors. hit rate 1.8% among 300,000. AID 540276; calls by dose curve; tested in HEK293 cells; also: potency is read from the fitted curve at half-maximal effect; % is scaled to controls: 0 for no effect and ±100 for the full control effect
AMA1 RON2 block = inhibitors of Plasmodium falciparum AMA1-RON2 interaction. Potency, µM (top dose mostly 58.2 µM), inactives show at the highest dose activity change, negative = inhibition, hits mostly inhibitors. hit rate 0.2% among 360,000. AID 720542. AlphaScreen AMA1-biotinylated RON2 peptide binding; active = well fitted inhibition curve with a large enough effect; inconclusive = small, poorly fitted or top-dose-only effect; inactive = no such curve, though single readings can be large or run the other way;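 also: potency is read from the fitted curve at half-maximal effect; 0% = vehicle wells and -100% = peptide control; nearly all actives have a fitted effect of over 45% in size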
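AMA1 (3D7) with his tag at 25 nM final met compounds first, then biotinylated RON2 peptide at 25 nM; detection used donor plus acceptor beads, 10 µg/mL apiece, read by AlphaScreen after 30 min at room temperature.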
CHX counter = counter-screen for Shiga toxin inhibitors: cycloheximide protein synthesis inhibition | AID 2314 | hit rate 12% among 300,000 | max response, % | cell reporter, cycloheximide protein synthesis inhibition counterscreen; in the data active = max response mostly above about 13%, no sharp cut-off; inactive = mostly below about 14%; also: read at 38.3 µM for the half of the compounds with a filed dose; 0% is about no effect
Lassa entry inh = inhibitors of Lassa virus binding or cell entry; Lassa virus pseudotype entry inhibition, cell reporter; Potency, µM (titrated, usually from 37.9 µM), for the others: top-dose activity change, negative = inhibition, hits mostly inhibitors; hit rate 1.2% among 300,000; AID 540256; calls by dose curve; tested in HEK293 cells; also: potency is read from the fitted curve at half-maximal effect; % is scaled to controls: 0 for no effect and ±100 for the full control effect; nearly all actives have a fitted effect of over 50% in size
* = called active by the depositor; ? = inconclusive; nt = no result given; [ ] = remark or other dose. The entries come from a sample that favours hits as a whole.

SMILES | Shiga toxin inh | MARV entry inh | AMA1 RON2 block | CHX counter | Lassa entry inh
COc1ccc(C(=O)CSc2nc3ccc([N+](=O)[O-])cc3[nH]2)cc1 | -12.7 | -19.9% | 5.2%[11.6 µM] | -0.7 | -18.3%
Cn1c(N)c(C(=O)COC(=O)CSc2ccccc2)c(=O)n(C)c1=O | 26.8 | 4.8% | 4.0% | 15.6* | ?
Cc1cc(C(=O)N2CCc3c([nH]c4ccccc34)C2c2cccc(Cl)c2)nn1C (stereo not given) | 49.8* | nt | -16.9% | 45.5* | nt
CC(=O)c1ccc(N2CCN(C(=O)c3cc4c(s3)CCCC4)CC2)cc1 | 70.8* | ? | -4.4% | 17.8* | -17.8%[46.1 µM]
CNS(=O)(=O)c1cccc(C(=O)NCC(C)(C)N2CCCCC2)c1 | -21.5 | 10.8%[46.1 µM] | 2.5% | -3.4 | 11.1%
O=C(CSc1nc2ccccc2[nH]1)N=Nc1c(O)[nH]c2ccccc12 | 0.0 | 7.3% | 31.6% | 16.7* | 18.5%
O=C(N/C(=C/c1ccccc1Cl)C(=O)N1CCCCC1)c1ccco1 | nt | -28.9% | -5.6% | nt | 1.4%
C=CCCC1CN(Cc2ccc(OC)cc2)S(=O)(=O)c2c(Oc3cc(C)c(C)c(C)c3)cccc2O1 (stereo not given) | nt | nt | nt | nt | -16.9%[46.1 µM]
CCC(=O)Nc1nnc(/C=C/c2ccccc2)s1 | 49.4* | nt | -7.3% | 44.2* | nt
O=C(CSc1ccccn1)Nc1cccc([N+](=O)[O-])c1 | 34.2* | 9.9%[46.1 µM] | ? | 32.3* | 22.5%
O=Cc1cccn1-c1ccc2ccccc2c1 | 42.1* | nt | -0.7% | 29.5* | nt
O=C(CSc1ncccn1)NCc1ccccc1 | 54.3 | ? | -1.6% | 17.6* | ?
COc1ccc(C(=O)NN=C(Cc2ccccc2)Cc2ccccc2)cc1OC | 10.9 | 2.2% | 78.4% | 0.2 | ?
CCOC(=O)c1c(C)[nH]c(NC(=O)NNC(=O)c2ccccc2Cl)c1C | nt | nt | 146.4% | nt | nt
COC(=O)Nc1nnc(-c2ccccc2OC)s1 | 74.3* | ? | -13.9% | 37.9* | ?
CCCn1c(=O)c2sccc2n2c(CCCC(=O)Nc3cccc(CC)c3)nnc12 | nt | nt | nt | nt | -1.9%[46.1 µM]
CCN1CCN(C(=O)/C=C/c2ccc3c(c2)OCO3)CC1 | 18.7 | -1.4%[46.1 µM] | 23.9% | 15.9 | 12.3%
Cc1ccc2c(c1)-c1nc(-c3ccccc3)cc(-c3ccccc3)c1CO2 | nt | ? | nt | nt | 6.5%[46.1 µM]
O=C1NC[C@@H](CCCCN2C[C@H](Cc3ccccc3)N(CCc3ccc(O)cc3)C(=O)C2=O)N(CC2CCCCC2)C1=O | nt | nt | 4.9% | nt | nt
NC(Cc1ccc(Cl)cc1)c1csc(Nc2ccccn2)n1 (stereo not given) | nt | nt | 53.2% | nt | nt
CCCCn1nnnc1C1(C)CCC(=O)N1CC1CCCCC1 (stereo not given) | nt | nt | 8.7% | nt | nt
CCC(=O)Nc1sc(C(=O)Nc2ccccc2F)c(C)c1C(=O)OC | 52.3* | -0.7%[46.1 µM] | -5.7% | 6.9 | ?
COc1ccc(/C=C/C(=O)NCC2COc3ccccc3O2)c(OC)c1 (stereo not given) | 46.3* | 12.2%[46.1 µM] | -17.4% | 20.3* | 13.7%
CCOC(=O)c1c(C)[nH]c(N=Nc2ccc(C)cc2)c1C | 71.0 | ? | -25.3% | 31.5* | -0.8%
CC(C)(C)c1ccc(OC(=O)c2ccccc2)cc1 | 17.6 | 4.0%[46.1 µM] | 40.2% | -2.0 | 11.1%[46.1 µM]
SMILES | Shiga toxin inh | MARV entry inh | AMA1 RON2 block | CHX counter | Lassa entry inh
CCCn1cnc2c(cnn2-c2ccc(F)cc2)c1=O | 70.5* | -0.1% | 5.9% | 43.3* | 6.4%
COc1ccc(-c2cc(C(=O)N3CC4(C)CC3CC(C)(C)C4)no2)cc1 (stereo not given) | -11.0 | -14.3% | -5.5% | -6.0 | ?
O=C(Cn1c(=O)n(-c2ccccc2Cl)c(=O)c2sc3ccccc3c21)NC1CCCCC1 | nt | -2.0%[46.1 µM] | nt | nt | 3.8%[46.1 µM]
Nn1cnnc1N/N=C\c1ccc(-c2ccccc2[N+](=O)[O-])o1 | 12.5 | ? | 49.5% | 17.1* | 14.1µM*
CCS(=O)(=O)N1CC(=O)N(c2ccc(Cl)cc2)C(C)(C(=O)NC2CCCCC2)C1 (stereo not given) | nt | nt | nt | nt | 21.0%[46.1 µM]
COc1ccc(CNC(=O)CN(C)S(=O)(=O)c2ccc(Br)s2)cc1 | 25.4 | 5.8%[46.1 µM] | 0.9% | 22.8* | -9.5%
COc1ccc(Cl)cc1NC(=O)C(C)N(C)Cc1cccc(Cl)c1Cl (stereo not given) | -16.0 | ? | 10.3% | -2.8 | 3.7%
CC(=O)Nc1ccc2c(c1)CCc1ccccc1-2 | 96.9* | ? | -5.0% | 46.5* | -0.1%[46.1 µM]
CC(C)c1cccc(C(C)C)c1NC(=O)c1ccccc1 | 1.2 | -6.1%[46.1 µM] | -5.9% | -4.7 | -29.0%[46.1 µM]
O=C(C[C@H]1C/C=C\C[C@@H](Cc2ccc(F)cc2)C(=O)OC[C@@H]2CCCN2C1=O)NCCO | nt | nt | -5.3% | nt | nt
CC(=O)c1ccc(C(=O)NC2CC(C)(C)Cc3c2cnn3-c2ccccc2)cc1 (stereo not given) | 16.7 | 24.9% | -6.4% | 19.3* | 11.7%
Cc1cc(C)c2sc(NC(=O)c3ccc([N+](=O)[O-])o3)nc2c1 | 3.7 | nt | -1.8% | 1.4 | nt
O=C(/C=C/Nc1ccccc1F)c1cccs1 | 29.8* | 6.31µM* | 0.0% | 44.8* | 1.41µM*
CCc1cc(CNC(=O)C2CCC(=O)N(CCc3cccc(F)c3)C2)on1 (stereo not given) | 9.9 | 0.1% | -1.2% | -2.9 | -0.2%
O=C1c2ccccc2C(=O)c2cc(NC(=O)C3CC3)ccc21 | 32.5* | ? | 1.0% | 20.0* | -10.4%
CSc1ncccc1C(=O)Nc1cccc(S(=O)(=O)N2CCCCCC2)c1 | nt | nt | -8.0% | nt | nt
NNc1nnc2c3cc(F)ccc3n(CCc3ccccc3)c2n1 | 2.8 | 10µM* | 69.9% | -2.3 | ?
O=C(Cc1nc2ccccc2[nH]1)c1cccc([N+](=O)[O-])c1 | 70.0* | nt | 97.6% | 37.5* | nt
Cc1cccc(-c2noc(CN(C(=O)c3ccc4c(c3)OCO4)C(C)C)n2)c1 | -19.4 | ? | -5.7% | -1.9 | -32.3%
O=C(/C=C/c1ccc(Cl)c(Cl)c1)NC1=NCCS1 | 79.1* | -20.3%[46.1 µM] | 46.8% | 34.7* | -12.0%
COc1ccc(-c2nnc(C3CCN(C(=O)c4ccccc4F)CC3)o2)cc1 | nt | 11.2%[46.1 µM] | nt | nt | 9.6%[46.1 µM]
Cc1ccc(C)n1-n1c(C)nc2sc3c(c2c1=O)CCCCC3 | 23.0 | ? | ? | 0.5 | ?
Oc1c(Cl)cc(Cl)cc1CNc1ccc(Br)cn1 | 72.8* | -56.0% | 19.0% | 31.9* | ?
CC(=Nc1ccc(C)cc1)c1sc2ccccc2c1O | 91.7* | ? | 10.7% | 35.2* | ?
Cc1ccc(C2C=NN(c3ccccc3)C2=O)cc1 (stereo not given) | 28.7* | nt | 4.8% | 17.8* | nt
SMILES | Shiga toxin inh | MARV entry inh | AMA1 RON2 block | CHX counter | Lassa entry inh
Cc1nn(CCC(=O)NC(C)C)c(=O)c2nn(-c3ccccc3)c(C)c12 | nt | nt | nt | nt | -16.6%[46.1 µM]
Cc1cccc(OCC(=O)N(Cc2cccc(Cl)c2)Cc2ccco2)c1C | nt | ? | nt | nt | -20.0%[46.1 µM]
O=C(NCCC1=CCCCC1)c1ccc([N+](=O)[O-])cc1 | 131.1* | ? | 1.1% | 75.1* | ?
O=C(CCNC(=O)c1ccc([N+](=O)[O-])cc1)NCCC1=CCCCC1 | nt | 0.3%[46.1 µM] | -7.9% | nt | -22.2%
CCCC(=O)Nc1ccc2c(c1)Cc1ccccc1-2 | 119.0* | nt | 7.0% | 28.5* | nt
Cc1cccnc1Nc1nc(-c2ccc(F)cc2)cs1 | 103.1* | -28.2% | -14.9% | 57.0* | ?
CCN(CC)CCNC(=O)c1cc(-c2ccc(Br)s2)nc2ccccc12 | -4.2 | ? | -1.8% | -8.7 | ?
O=C(Cn1nc(C(=O)O)c2ccccc2c1=O)Nc1cc(S(=O)(=O)N2CCCCC2)ccc1Cl | nt | nt | 0.4% | nt | nt
CC(C)C(=O)N/N=C/c1ccc(OCc2ccccc2)cc1 | 26.7 | -9.1% | 0.9% | 3.2 | -19.1%
